Assay outcomes (PubChem)
HEK293 viab: GF-AFC viability counterscreen for inhibitors of alpha-synuclein gene (SNCA) expression; HEK-293-SNCA-luc viability, GF-AFC fluorescence, 24 h; Potency, µM (highest dose often 57.1 µM), actives largely listed as cytotoxic; 0.12% of 150,000 active; further: nearly all actives have a fitted effect of over 30% in size
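Cytotoxicity counterscreen: after 24 h compound treatment of genome-edited SNCA-luciferase HEK-293 cells, live-cell protease substrate GF-AFC read by fluorescence after 30 min; activity scaled between DMSO (0%) and medium-only (-100%), curves Hill-fitted.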
hNpr1 antagonist: Natriuretic polypeptide receptor (hNpr1) antagonism - Primary qHTS; 1.6% of 76,000 active; HEK293 hNpr1 GloSensor cGMP, ANP-stimulated luminescence; Potency, µM (top dose mostly 46.3 µM), actives largely listed as inhibitors; Atrial natriuretic peptide receptor 1 (Homo sapiens), P16066; calls by dose curve; further: nearly all actives have a fitted effect of over 60% in size
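HEK293 cells stably expressing human Npr1 and cGMP GloSensor pGS-40F, loaded 2 h with 2% GloSensor reagent, given compound 30 min at room temperature. Luminescence read before and 20 min after 0.1 nM hNppA.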
SNCA expr inh: Primary qHTS assay for inhibitors of alpha-synuclein gene (SNCA) expression; HEK-293 SNCA-luciferase knock-in, luminescence, 24 h; AID 1671194, 2021; Potency, µM (top dose mostly 57.2 µM), most hits filed as inhibitors; 0.17% of 140,000 active; further: nearly all actives have a fitted effect of over 45% in size
FLuc inh-1: Firefly luciferase inhibition profiling of diverse chemical library using quantitative high-throughput screening; purified P. pyralis luciferase, luminescence, biochemical; AID 1347043, 2019; Potency, µM (highest dose often 115 µM), actives largely listed as inhibitors; 2.5% of 76,000 active; further: nearly all actives have a fitted effect of over 65% in size
Target sequence (P08659 whole entry, looked up): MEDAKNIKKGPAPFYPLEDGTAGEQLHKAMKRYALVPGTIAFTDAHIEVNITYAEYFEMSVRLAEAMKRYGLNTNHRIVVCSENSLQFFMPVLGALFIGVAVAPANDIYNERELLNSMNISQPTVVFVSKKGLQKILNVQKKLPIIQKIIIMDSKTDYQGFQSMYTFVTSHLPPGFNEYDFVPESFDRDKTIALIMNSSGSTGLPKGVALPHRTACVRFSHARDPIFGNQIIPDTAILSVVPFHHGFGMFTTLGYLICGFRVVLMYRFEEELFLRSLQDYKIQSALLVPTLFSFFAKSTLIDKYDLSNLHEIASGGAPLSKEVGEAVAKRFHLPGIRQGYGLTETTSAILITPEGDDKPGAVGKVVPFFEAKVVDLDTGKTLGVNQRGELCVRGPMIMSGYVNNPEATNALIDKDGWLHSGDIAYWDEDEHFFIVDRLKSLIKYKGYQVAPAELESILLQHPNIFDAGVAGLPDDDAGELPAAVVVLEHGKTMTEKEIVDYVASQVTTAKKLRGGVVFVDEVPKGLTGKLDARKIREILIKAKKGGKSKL
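Biochemical qHTS: compound (6-point titration) added to 10uM D-luciferin plus 10uM ATP in Tris acetate pH 7.5 buffer with Mg, Tween-20 and BSA, then purified enzyme at 10nM; light output imaged.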
3T3 cytotox: Cytotoxic Profiling in NIH 3T3 Cell Line of Diverse Libraries Using Quantitative High-Throughput Screening; 4.3% of 94,000 active; Potency, µM (top dose mostly 96.7 µM), actives largely listed as inhibitors; AID 1345082, 2018; NIH 3T3 viability, CellTiter-Glo ATP luminescence, 48-72 h; further: nearly all actives have a fitted effect of over 55% in size
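Cytotoxicity is measured as loss of cellular ATP: NIH 3T3 cells (400/well) are exposed to compound for 48 or 72 hr at 37 °C, then CellTiter-Glo luminescence is imaged after 10 min at room temperature.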
HEK293 tox: Cytotoxic Profiling in HEK 293 Cell Line of Diverse Libraries Using Quantitative High-Throughput Screening. HEK 293 viability, ATP luminescence (CellTiter-Glo), 48-72 h. Potency, µM (top dose mostly 115 µM), most hits filed as inhibitors. 6.6% of 94,000 active; further: nearly all actives have a fitted effect of over 60% in size
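HEK 293 seeded at 250 cells/well receive compound via pintool. After 48 or 72 hr at 37 degree Celsius, 5% CO2 and 95% humidity, CellTiter-Glo is dispensed and luminescence read following 10 min at room temperature.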
FLuc SDR -ATP: Firefly luciferase (FLuc-C-HiBiT) SDR gain of signal screen - without ATP. 7.8% of 1,300 active. shares compounds with FLuc inh-1. Potency, µM (top dose mostly 32.7 µM), hits mostly activators. Purified FLuc-C-HiBiT, Nano-Glo HiBiT luminescence, no ATP; further: nearly all actives have a fitted effect of over 55% in size
FLuc SDR ATP: Firefly luciferase (FLuc-C-HiBiT) SDR gain of signal screen - plus ATP; 8.7% of 1,300 active; shares compounds with FLuc inh-1; purified FLuc-C-HiBiT + ATP, HiBiT complementation luminescence; Potency, µM (titrated, usually from 32.7 µM), actives largely listed as activators;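 further: signal reports ligand binding via conformational change of the enzyme rather than luciferase catalysis; nearly all actives have a fitted effect of over 55% in size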
FLuc inh-2: Firefly luciferase (FLuc-C-HiBiT) enzymatic inhibition screen - Functional assay; shares compounds with FLuc inh-1; purified FLuc-C-HiBiT enzyme, luciferin luminescence; Potency, µM (highest dose often 32.7 µM), most hits filed as inhibitors; 42% of 1,300 active; AID 1963320, 2024; further: nearly all actives have a fitted effect of over 70% in size
A number is an active result; [ ] = remark or other dose. Rows were chosen to be rich in hits. Some 7.4% of all compounds tested hit in one or more screens of this group. Unless noted, the call rests on the fitted dose curve; in most records, active means well fitted curve in the direction sought with a large enough effect; inconclusive means small, poorly fitted or top-dose-only effect, or another doubt; inactive means no such curve, though single readings can be large; an effect the other way counts as inactive or inconclusive.

COc1ccc2nc(-c3cccc(C(C)=O)c3)sc2c1 was read as FLuc SDR -ATP 12µM, FLuc SDR ATP inconclusive and FLuc inh-2 1.2µM.
Screening COc1ccc(-c2nc(C)nc3c2CN(C(C)=O)CC3)cc1 returned HEK293 viab inactive, hNpr1 antagonist inactive, SNCA expr inh inactive, FLuc inh-1 inactive, 3T3 cytotox inactive and HEK293 tox inactive.
Cc1nc(C)c(C(=O)N2CCC(Oc3ccc(-c4noc(-c5ccccc5)n4)cc3)C2)s1 (stereo not given) was read as HEK293 viab inconclusive, hNpr1 antagonist 6.3µM, SNCA expr inh inactive, FLuc inh-1 5.6µM, 3T3 cytotox inconclusive, HEK293 tox inconclusive, FLuc SDR -ATP inactive, FLuc SDR ATP inactive and FLuc inh-2 inconclusive.
CC(=O)c1cccc(-c2nc3ccccc3s2)c1 was read as FLuc SDR -ATP inconclusive, FLuc SDR ATP inconclusive and FLuc inh-2 9.9µM.
`COc1ccc(-c2ccc3ncc(Nc4ccc(CN5CCN(C)CC5)cc4)n3n2)cn1` gave HEK293 viab inactive, hNpr1 antagonist inactive, SNCA expr inh inactive, FLuc inh-1 inactive, 3T3 cytotox inconclusive and HEK293 tox inconclusive.
O=C(c1ccco1)N1CCC(Cc2nc(-c3ccccc3)no2)CC1 was read as HEK293 viab inactive, hNpr1 antagonist inconclusive, SNCA expr inh inactive, FLuc inh-1 inactive, 3T3 cytotox inconclusive and HEK293 tox inconclusive.
For CN1CCN(c2ccc(-c3cc4c(ccn4C)c(C(=O)NCCN4CCNC4=O)n3)cc2)CC1 the results were HEK293 viab inactive, hNpr1 antagonist inactive, SNCA expr inh inactive, FLuc inh-1 4.5µM, 3T3 cytotox inconclusive, HEK293 tox inconclusive, FLuc SDR -ATP inactive, FLuc SDR ATP inactive and FLuc inh-2 inconclusive.
`CN1Cc2ccccc2N(CC(O)COc2ccccc2)CCC1=O` (stereo not given) gave 3T3 cytotox inactive and HEK293 tox inconclusive.
For O=C(NC1CCCN(c2cc(-c3ccc(F)cc3)[nH]n2)C1)c1ccc(F)cc1F (stereo not given) the results were HEK293 viab inactive, hNpr1 antagonist inactive, SNCA expr inh inactive, FLuc inh-1 inactive, 3T3 cytotox inconclusive and HEK293 tox inconclusive.
Screening CCCCOc1nc(N)c2[nH]c(=O)n(CCCN(CCCN3CCOCC3)Cc3cccc(CC(=O)OC)c3)c2n1 returned FLuc SDR -ATP inactive, FLuc SDR ATP inactive and FLuc inh-2 inactive.
CCOc1cccc(CN2CCCCC23Cc2ccccc2CNC3=O)c1 (stereo not given) was read as HEK293 viab inactive, SNCA expr inh inactive, 3T3 cytotox inconclusive and HEK293 tox inconclusive.
For CC1(C)[C@H](Cc2cc(CN3CCCCC3)on2)C[C@@H]1NC(=O)c1ccco1 the results were HEK293 viab inactive, hNpr1 antagonist inactive, SNCA expr inh inactive, FLuc inh-1 inactive, 3T3 cytotox inconclusive and HEK293 tox inconclusive.
Screening O=C(O)c1cccc2c1CCN2C(=O)c1ccccc1 returned HEK293 viab inactive, hNpr1 antagonist inactive, SNCA expr inh inactive, FLuc inh-1 2.5µM, 3T3 cytotox inactive, HEK293 tox inactive, FLuc SDR -ATP inactive, FLuc SDR ATP inconclusive and FLuc inh-2 3.9µM.
For CC1(C)[C@H](Cc2cc(CCO)on2)C[C@@H]1NCc1ccncc1 the results were HEK293 viab inactive, hNpr1 antagonist inactive, SNCA expr inh inactive, FLuc inh-1 inactive, 3T3 cytotox inconclusive and HEK293 tox inconclusive.
Screening COc1ncccc1-c1cnc2[nH]cc(CC(=O)Nc3ccccc3C)c2c1 returned HEK293 viab inactive, hNpr1 antagonist inactive, SNCA expr inh inactive, FLuc inh-1 inactive, 3T3 cytotox inconclusive and HEK293 tox inconclusive.
Screening CCOc1ncccc1C(=O)OCC(=O)Nc1ccc(-c2nc3ccc(C)cc3s2)cc1 returned FLuc SDR -ATP inactive, FLuc SDR ATP inactive and FLuc inh-2 inconclusive.
For COc1cccc(-c2cccc(C(=O)N3CCCC3C(=O)N3CCN(C(C)=O)CC3)c2)c1 (stereo not given) the results were HEK293 viab inactive, SNCA expr inh inactive, 3T3 cytotox inactive and HEK293 tox inactive.
Screening O=C(Nc1ccc(Cl)cc1Cl)c1cnn2ncccc12 returned HEK293 viab inactive, hNpr1 antagonist inactive, SNCA expr inh inactive, FLuc inh-1 inactive, 3T3 cytotox inactive and HEK293 tox inconclusive.
`COC(=O)[C@@H]1Cc2nc[nH]c2CN1Cc1ccc(C)cc1` gave HEK293 viab inactive, hNpr1 antagonist inactive, SNCA expr inh inactive, FLuc inh-1 inactive, 3T3 cytotox inconclusive and HEK293 tox inactive.
`CN(CC#N)C(=O)c1cc(-c2cccc(F)c2)nc2c1cnn2C` gave 3T3 cytotox inconclusive and HEK293 tox inactive.
`O=C(C1CCCCN1Cc1ccc(-c2cccs2)cc1)N1CCC(Cc2ccccc2)CC1` (stereo not given) gave HEK293 viab inactive[12.5 µM], SNCA expr inh inactive, 3T3 cytotox inconclusive and HEK293 tox inconclusive.
`Fc1ccc(Nc2nc(-c3ccccc3)no2)cc1` gave HEK293 viab inactive, hNpr1 antagonist inconclusive, SNCA expr inh inactive, FLuc inh-1 3.2µM, 3T3 cytotox inconclusive, HEK293 tox inconclusive, FLuc SDR -ATP inactive, FLuc SDR ATP inactive and FLuc inh-2 6.2µM.
Screening O=C(NC1CCCC1)N1CCN(c2ccc3nnc(-c4ccccc4)n3n2)CC1 returned 3T3 cytotox inconclusive and HEK293 tox inactive.
